In PubChem BioAssay:
Values joined by “and” are separate entries in the source; they are usually repeats but may differ in a detail not shown here. Identical values can stand only once. For some of these results: Measured potencies and affinities stand elsewhere. Active and inactive are the calls of the source. Unless noted, the rule behind the calls is not given here.

Key:
[1] = antimalarial activity against Dd2 strain (AID 2302;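 active = growth inhibition above 50% at the single 2 µM test dose, taken to imply half-maximal potency below 2 µM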;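 note: 0% = DMSO untreated growth and 100% = chloroquine plus artemisinin killed control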); conditions: P. falciparum Dd2 in RBCs, LDH growth readout, 72 h; at 2 µM; active compounds read high
[2] = human hepatoma cell viability loss – ATP luminescence, cytotoxicity control for P. falciparum antimalarial project, primary screen (AID 2303;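 active = inhibition above 50%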;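 note: 0% = DMSO wells and 100% = digitonin-killed cells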); conditions: HepG2 viability, 24-48 h, at 10 µM, active compounds read high
[3] = molecular target: L-lactate dehydrogenase (Plasmodium falciparum (isolate CDC / Honduras)) (UniProt Q27743); experiment: PfLDH activity inhibition – cell lysate, 3D7 strain, counter-screen for P. falciparum growth inhibition project (AID 2304);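 note: 0% = vehicle and 100% = reference inhibitor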; conditions: P. falciparum 3D7 crude extract, LDH APAD/NBT absorbance; at 2 µM; active compounds read high
[4] = inhibition of 3D7 malaria parasite growth – strain 3D7 (AID 2306);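 note: 0% = DMSO wells and 100% = chloroquine plus artemisinin control wells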; conditions: P. falciparum 3D7 erythrocytic growth, LDH absorbance, 72 h; at 2 µM; active compounds read high
[5] = molecular target: Calcium-dependent protein kinase 1 (Plasmodium falciparum (isolate 3D7)) (UniProt P62344); experiment: PfCDPK1 kinase inhibitors, biochemical, TCAMS library (AID 1159585; cut-off not given, nearly all actives have IC50 up to about 0.98 µM;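 note: inhibitors leave more ATP so luminescence rises with inhibition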); conditions: recombinant PfCDPK1, Kinase-Glo ATP depletion luminescence
[6] = molecular target: Plasmodium falciparum protein kinase 6 (PK6, PF3D7_1337100) (UniProt Q8IDW1); experiment: PfPK6 kinase inhibitors, biochemical, TCAMS library (AID 1159586); conditions: recombinant PfPK6, Kinase-Glo ATP depletion luminescence
[7] = molecular target: Protein kinase 7 (PK7), Plasmodium falciparum 3D7 (PF3D7_0213400) (UniProt Q7YTF7); experiment: inhibition of Plasmodium PK7 catalytic activity – biochemical, TCAMS antimalarial set, Kinase-Glo luminescence (AID 1159587); conditions: recombinant PfPK7, Kinase-Glo ATP depletion luminescence
[8] = molecular target: Calcium-dependent protein kinase 4 (Plasmodium falciparum (isolate 3D7)) (UniProt Q8IBS5); experiment: PfCDPK4 kinase inhibitors, biochemical, TCAMS library (AID 1159588; cut-off not given, nearly all actives have IC50 up to about 0.91 µM); conditions: recombinant PfCDPK4, Kinase-Glo ATP depletion luminescence
Calcium-dependent protein kinase 4 (Plasmodium falciparum (isolate 3D7)), sequence (Q8IBS5 whole entry, looked up): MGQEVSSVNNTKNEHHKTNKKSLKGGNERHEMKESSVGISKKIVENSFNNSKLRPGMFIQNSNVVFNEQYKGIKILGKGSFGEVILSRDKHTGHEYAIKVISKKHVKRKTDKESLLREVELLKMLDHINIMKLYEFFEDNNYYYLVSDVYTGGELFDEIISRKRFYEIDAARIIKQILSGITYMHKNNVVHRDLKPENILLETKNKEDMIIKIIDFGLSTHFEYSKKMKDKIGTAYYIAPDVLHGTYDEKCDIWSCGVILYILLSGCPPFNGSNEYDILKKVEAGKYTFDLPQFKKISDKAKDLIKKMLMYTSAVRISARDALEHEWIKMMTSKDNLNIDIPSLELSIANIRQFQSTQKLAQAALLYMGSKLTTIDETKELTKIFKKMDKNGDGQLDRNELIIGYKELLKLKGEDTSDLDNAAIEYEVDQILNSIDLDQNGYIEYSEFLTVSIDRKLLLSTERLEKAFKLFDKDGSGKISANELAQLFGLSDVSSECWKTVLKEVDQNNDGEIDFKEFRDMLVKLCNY

Protein kinase 7 (PK7), Plasmodium falciparum 3D7 (PF3D7_0213400), sequence (Q7YTF7 1-343): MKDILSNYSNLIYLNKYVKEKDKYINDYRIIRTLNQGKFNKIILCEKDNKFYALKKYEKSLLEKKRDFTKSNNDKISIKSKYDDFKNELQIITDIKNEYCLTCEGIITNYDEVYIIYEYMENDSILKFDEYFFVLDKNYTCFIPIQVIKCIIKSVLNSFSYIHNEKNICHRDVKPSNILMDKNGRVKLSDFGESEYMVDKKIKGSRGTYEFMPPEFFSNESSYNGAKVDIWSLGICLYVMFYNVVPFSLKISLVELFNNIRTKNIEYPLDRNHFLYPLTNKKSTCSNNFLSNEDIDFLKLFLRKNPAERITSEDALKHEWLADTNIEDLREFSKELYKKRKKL
Calcium-dependent protein kinase 1 (Plasmodium falciparum (isolate 3D7)), sequence (P62344 whole entry, looked up): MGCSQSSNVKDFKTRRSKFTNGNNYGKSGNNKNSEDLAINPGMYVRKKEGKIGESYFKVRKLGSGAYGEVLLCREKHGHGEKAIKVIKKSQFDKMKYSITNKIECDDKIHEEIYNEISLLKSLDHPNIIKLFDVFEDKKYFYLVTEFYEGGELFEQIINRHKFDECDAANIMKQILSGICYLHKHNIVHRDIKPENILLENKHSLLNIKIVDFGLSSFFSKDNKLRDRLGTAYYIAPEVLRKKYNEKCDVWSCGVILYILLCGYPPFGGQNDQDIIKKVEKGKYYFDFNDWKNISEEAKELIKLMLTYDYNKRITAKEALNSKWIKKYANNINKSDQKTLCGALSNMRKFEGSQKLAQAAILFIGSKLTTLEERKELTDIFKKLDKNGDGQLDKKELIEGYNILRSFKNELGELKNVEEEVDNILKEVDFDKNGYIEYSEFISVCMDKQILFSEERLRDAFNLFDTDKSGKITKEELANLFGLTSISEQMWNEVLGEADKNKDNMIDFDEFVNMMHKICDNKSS
L-lactate dehydrogenase (Plasmodium falciparum (isolate CDC / Honduras)), sequence (Q27743 whole entry, looked up): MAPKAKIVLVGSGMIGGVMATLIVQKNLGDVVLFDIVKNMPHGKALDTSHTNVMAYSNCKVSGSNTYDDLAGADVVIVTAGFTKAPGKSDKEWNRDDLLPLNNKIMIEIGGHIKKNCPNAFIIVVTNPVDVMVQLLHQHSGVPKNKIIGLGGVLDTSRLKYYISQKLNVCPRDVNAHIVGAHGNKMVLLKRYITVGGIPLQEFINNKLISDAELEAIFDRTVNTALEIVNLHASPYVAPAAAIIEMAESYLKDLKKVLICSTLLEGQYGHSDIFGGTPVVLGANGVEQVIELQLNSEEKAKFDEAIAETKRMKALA
Plasmodium falciparum protein kinase 6 (PK6, PF3D7_1337100), sequence (Q8IDW1 1-305): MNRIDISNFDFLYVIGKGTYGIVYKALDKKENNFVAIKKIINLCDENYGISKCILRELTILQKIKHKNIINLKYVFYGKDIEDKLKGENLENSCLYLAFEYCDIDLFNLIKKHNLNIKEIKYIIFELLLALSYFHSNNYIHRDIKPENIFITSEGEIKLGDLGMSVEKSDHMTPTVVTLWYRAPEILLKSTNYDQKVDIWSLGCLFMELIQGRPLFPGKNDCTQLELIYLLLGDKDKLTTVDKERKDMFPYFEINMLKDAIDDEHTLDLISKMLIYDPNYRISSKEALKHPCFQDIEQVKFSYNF

CC(=O)C1(c2ccccc2)CCN(CCC2(c3ccc(Cl)c(Cl)c3)CN(C(=O)C3CCCC3)CCO2)CC1 (centres undefined)
active: growth inhibition [1] 70% | growth inhibition [4] 88%
inactive: inhibition [2] 11% | inhibition [3] 1% | outcome [5] | outcome [6] | outcome [7] | outcome [8]

COc1ccc(C(=O)[C@H]2C[C@@H]2CN2CC=C(c3c[nH]c4ccccc34)CC2)cc1
inactive: inhibition [2] 12% | inhibition [3] 1% | outcome [5] | outcome [6] | outcome [7] | outcome [8]
active: growth inhibition [1] 89% | growth inhibition [4] 95%

O=C(Nc1ccc(Cl)c(Cl)c1)N1CCC(CN2CCC(c3c[nH]c4ccccc34)CC2)CC1
inactive: inhibition [2] 46% | inhibition [3] -2% | outcome [5] | outcome [6] | outcome [7] | outcome [8]
active: growth inhibition [1] 69% | growth inhibition [4] 100%

OC1(c2ccc(Cl)c(C(F)(F)F)c2)CCN(CCOC2c3ccccc3CSc3ccc(Cl)cc32)CC1 (centres undefined)
active: growth inhibition [1] 58% | growth inhibition [4] 95%
inactive: inhibition [2] 3% | inhibition [3] 6% | outcome [5] | outcome [6] | outcome [7] | outcome [8]

O=C(/C=C/c1ccc(Cl)cc1)NC1CCC(CN2CCC(c3c[nH]c4ccccc34)CC2)CC1 (centres undefined)
active: growth inhibition [1] 67% and 90% | growth inhibition [4] 99% and 100%
inactive: inhibition [2] 39% and 40% | inhibition [3] -6% and 4% | outcome [5] | outcome [6] | outcome [7] | outcome [8]

COc1cccc(C=CC(=O)NC2CCC(CN3CCC(c4c[nH]c5ccccc45)CC3)CC2)c1OC (centres undefined)
active: growth inhibition [4] 102%
inactive: growth inhibition [1] 40% | inhibition [2] 37% | inhibition [3] -1% | outcome [5] | outcome [6] | outcome [7] | outcome [8]

CCCCCOc1ccc(CC(C)NCC(O)c2cccc(Cl)c2)cc1 (centres undefined)
inactive: inhibition [2] 0% | inhibition [3] 2% | outcome [5] | outcome [6] | outcome [7] | outcome [8]
active: growth inhibition [1] 99% | growth inhibition [4] 101%

OC(CNC12CC3CC(CC(C3)C1)C2)c1cccc(C(F)(F)F)c1 (centres undefined)
active: growth inhibition [1] 98% | growth inhibition [4] 97%
inactive: inhibition [2] 16% | inhibition [3] -3% | outcome [5] | outcome [6] | outcome [7] | outcome [8]

O=C1Nc2cccc3c2C1(CCCCN1CC=C(c2c[nH]c4ncccc24)CC1)CCC3 (centres undefined)
active: growth inhibition [1] 80% | growth inhibition [4] 92%
inactive: inhibition [2] 11% | inhibition [3] -5% | outcome [5] | outcome [6] | outcome [7] | outcome [8]

CC[C@H]1CN2CC[C@H]1C[C@H]2[C@H](O)c1cc(-c2ccc3ccccc3c2)nc2ccc(OC)cc12
active: growth inhibition [1] 99% | growth inhibition [4] 99%
inactive: inhibition [2] 49% | inhibition [3] -3% | outcome [5] | outcome [6] | outcome [7] | outcome [8]

COc1coc(C(=O)NC2CCN(CC3(c4ccc(Cl)cc4)CCC3)CC2)c1OC
inactive: inhibition [2] 2% | inhibition [3] -3% | outcome [5] | outcome [6] | outcome [7] | outcome [8]
active: growth inhibition [1] 96% | growth inhibition [4] 96%

CCCCNC(c1ccc(Cl)cc1)C(O)c1ccc(Cl)cc1 (centres undefined)
inactive: inhibition [2] 13% | inhibition [3] 4% | outcome [5] | outcome [6] | outcome [7] | outcome [8]
active: growth inhibition [1] 98% | growth inhibition [4] 99%

COc1ccc(CC(C)NCC(O)c2cccc(C(F)(F)F)c2)cc1 (centres undefined)
active: growth inhibition [1] 94% | growth inhibition [4] 98%
inactive: inhibition [2] -7% | inhibition [3] 3% | outcome [5] | outcome [6] | outcome [7] | outcome [8]

CC(=O)N(Cc1ccccc1-c1ccc(CNCCc2ccccc2)cc1)C1CCN(Cc2ccccc2)CC1
inactive: inhibition [2] 24% | inhibition [3] 3% | outcome [5] | outcome [6] | outcome [7] | outcome [8]
active: growth inhibition [1] 85% | growth inhibition [4] 101%

CC(=O)C1(c2ccccc2)CCN(CCC2(c3ccc(Cl)c(Cl)c3)CN(C(=O)c3cccc(Cl)c3)CCO2)CC1 (centres undefined)
inactive: inhibition [2] 37% | inhibition [3] -3% | outcome [5] | outcome [6] | outcome [7] | outcome [8]
active: growth inhibition [1] 61% | growth inhibition [4] 90%

CC[C@H]1CN2CC[C@H]1C[C@H]2[C@H](O)c1cc(-c2ccc(F)cc2C)nc2ccc(OC)cc12
active: growth inhibition [1] 100% | growth inhibition [4] 99%
inactive: inhibition [2] -2% | inhibition [3] -3% | outcome [5] | outcome [6] | outcome [7] | outcome [8]

COc1ccc(C2CNCc3c2cc(OC)c(OC)c3Cl)cc1 (centres undefined)
active: growth inhibition [4] 98%
inactive: growth inhibition [1] 3% | inhibition [2] 42% | inhibition [3] 2% | outcome [5] | outcome [6] | outcome [7] | outcome [8]

COc1ccc(CN2CCN(CCOC(c3ccccc3)c3ccc(Cl)cc3)CC2)c(O)c1 (centres undefined)
inactive: inhibition [2] 12% | inhibition [3] 0% | outcome [5] | outcome [6] | outcome [7] | outcome [8]
active: growth inhibition [1] 98% | growth inhibition [4] 99%

O=C(/C=C/c1cc(C(F)(F)F)ccc1F)NC1CCC(CN2CCC(c3c[nH]c4ccccc34)CC2)CC1 (centres undefined)
inactive: inhibition [2] 5% | inhibition [3] -5% | outcome [5] | outcome [6] | outcome [7] | outcome [8]
active: growth inhibition [1] 66% | growth inhibition [4] 101%

CC(C)CNCc1ccc(-c2ccc(CN(C(=O)NC3CCCCC3)C3CCN(Cc4ccccc4)CC3)cc2)cc1
inactive: inhibition [2] 39% | inhibition [3] -1% | outcome [5] | outcome [6] | outcome [7] | outcome [8]
active: growth inhibition [1] 88% | growth inhibition [4] 101%

O=C(/C=C/c1cc(F)cc(C(F)(F)F)c1)N1CCC(CN2CCC(c3c[nH]c4ccccc34)CC2)CC1
active: growth inhibition [1] 74% | growth inhibition [4] 101%
inactive: inhibition [2] 32% | inhibition [3] 3% | outcome [5] | outcome [6] | outcome [7] | outcome [8]

COC(=O)c1ccc(CC(C)NCC(O)c2cccc(I)c2)cc1 (centres undefined)
active: growth inhibition [1] 54% | growth inhibition [4] 87%
inactive: inhibition [2] 15% | inhibition [3] -2% | outcome [5] | outcome [6] | outcome [7] | outcome [8]

C=C[C@H]1CN2CC[C@H]1C[C@H]2[C@H](O)c1cc(/C=C/c2ccc(F)cc2)nc2ccc(OC)cc12
inactive: inhibition [2] 25% | inhibition [3] 4% | outcome [5] | outcome [6] | outcome [7] | outcome [8]
active: growth inhibition [1] 99% | growth inhibition [4] 99%

CCCCCCC(C)c1cc(O)c2c(c1)OC(C)(C)c1ccncc1-2 (centres undefined)
inactive: inhibition [2] -3% | inhibition [3] -4% | outcome [5] | outcome [6] | outcome [7] | outcome [8]
active: growth inhibition [1] 61% | growth inhibition [4] 100%

Oc1cc2c(cc1CN1CCN(Cc3ccccc3)CC1)CCC2
inactive: inhibition [2] 1% | inhibition [3] 0% | outcome [5] | outcome [6] | outcome [7] | outcome [8]
active: growth inhibition [1] 92% | growth inhibition [4] 98%

COc1cccc(C(=O)C2CC2CN2CC=C(c3c[nH]c4ccc(OC)nc34)CC2)c1 (centres undefined)
inactive: inhibition [2] 8% | inhibition [3] -2% | outcome [5] | outcome [6] | outcome [7] | outcome [8]
active: growth inhibition [1] 89% | growth inhibition [4] 94%

CC[C@H]1CN2CC[C@@H]1C[C@H]2[C@H](O)c1cc(N2CCC(O)CC2)nc2ccc(OC)cc12
active: growth inhibition [1] 92% | growth inhibition [4] 99%
inactive: inhibition [2] 15% | inhibition [3] 3% | outcome [5] | outcome [6] | outcome [7] | outcome [8]

CCCCCc1cc(O)c2c(c1)OC(C)(C)c1ccncc1-2
inactive: inhibition [2] -5% | inhibition [3] -1% | outcome [5] | outcome [6] | outcome [7] | outcome [8]
active: growth inhibition [1] 57% | growth inhibition [4] 99%

O=C(/C=C/c1ccc(Cl)c(Cl)c1)NCc1ccc(CN2CCC(c3c[nH]c4ccccc34)CC2)cc1
inactive: inhibition [3] -2% | outcome [5] | outcome [6] | outcome [7] | outcome [8]
active: growth inhibition [1] 86% | inhibition [2] 59% | growth inhibition [4] 101%

CS(=O)(=O)Nc1ccc2[nH]cc(C3CCN(CC4CCC(NC(=O)/C=C/c5ccc(Cl)c(Cl)c5)CC4)CC3)c2c1 (centres undefined)
inactive: inhibition [2] 22% | inhibition [3] -3% | outcome [5] | outcome [6] | outcome [7] | outcome [8]
active: growth inhibition [1] 86% | growth inhibition [4] 100%

CC(=O)N(Cc1cccc(-c2ccc(CNCCc3ccccc3)cc2)c1)C1CCN(Cc2ccccc2)CC1
active: growth inhibition [1] 50% | growth inhibition [4] 99%
inactive: inhibition [2] 32% | inhibition [3] -5% | outcome [5] | outcome [6] | outcome [7] | outcome [8]

CC(Cc1ccc(Oc2ccc(Cl)cc2)cc1)NCC(O)c1cccc(Cl)c1 (centres undefined)
inactive: inhibition [2] 3% | inhibition [3] -2% | outcome [5] | outcome [6] | outcome [7] | outcome [8]
active: growth inhibition [1] 98% | growth inhibition [4] 99%

CC[C@H]1CN2CC[C@@H]1C[C@H]2[C@H](O)c1cc(N2CCC(C(N)=O)CC2)nc2ccc(OC)cc12
inactive: growth inhibition [1] 9% | inhibition [2] 17% | inhibition [3] -5% | outcome [5] | outcome [6] | outcome [7] | outcome [8]
active: growth inhibition [4] 99%

CC(C)CNCc1cccc(-c2cccc(CN(C(=O)c3cccs3)C3CCN(Cc4ccccc4)CC3)c2)c1
inactive: growth inhibition [1] 36% | inhibition [2] 14% | inhibition [3] -4% | outcome [5] | outcome [6] | outcome [7] | outcome [8]
active: growth inhibition [4] 90%

CC[C@H]1CN2CC[C@H]1C[C@H]2[C@H](O)c1cc(-c2ccccc2C)nc2ccc(OC)cc12
inactive: inhibition [2] 16% | inhibition [3] 2% | outcome [5] | outcome [6] | outcome [7] | outcome [8]
active: growth inhibition [1] 98% | growth inhibition [4] 100%

O=C(NCCC1CCN(CCc2c[nH]c3ccccc23)CC1)Nc1ccc(Cl)c(Cl)c1
active: growth inhibition [4] 101%
inactive: growth inhibition [1] 5% | inhibition [2] 18% | inhibition [3] -2% | outcome [5] | outcome [6] | outcome [7] | outcome [8]

CN(C)c1cccc(NC(=O)NC2N=C(c3ccccc3)c3ccccc3N(CC(=O)N(C)c3ccccc3)C2=O)c1 (centres undefined)
inactive: inhibition [2] 1% | inhibition [3] 4% | outcome [5] | outcome [6] | outcome [7] | outcome [8]
active: growth inhibition [1] 80% | growth inhibition [4] 99%

Cc1cccc(C(=O)Nc2ccnc(N(C)C3CCN(CC(C)C)CC3)c2)c1
inactive: growth inhibition [1] 6% | inhibition [2] 10% | inhibition [3] -2% | outcome [5] | outcome [6] | outcome [7] | outcome [8]
active: growth inhibition [4] 95%
